# Measurements reported in PubChem BioAssay (NCATS).
# Inconclusive results are not listed. Entries that show only a call come without a potency. Unmarked numbers belong to inactive results. Activity calls are given as the source filed them. Calls follow the shape of the dose curve; as a rule, active = well fitted cell-killing curve with a large enough effect; inconclusive = small, poorly fitted or top-dose-only effect, or effect the other way; inactive = flat fitted curve, though single readings scatter.
# Columns and labels:
# Tov-21-G = experiment: Primary qHTS to identify gynecologic anti-cancer compounds using libraries of approved drugs and bioactive compounds (AID 1345084); details: Gynecologic cancer cell panel viability, ATPlite luminescence, 48 h; series mostly up to 57.5 µM; also: nearly all actives have a fitted effect of over 55% in size
# Procedure, shortened: (§1)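 In this quantitative HTS, cell killing is estimated from loss of ATP-dependent luciferase light. Cells see five compound concentrations over a 48 h exposure.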
# Tov112D = experiment: as above; details: Gynecologic cancer cell panel viability, ATPlite luminescence, 48 h; series mostly up to 57.5 µM
# Procedure, shortened: as §1
# Potency is read from the fitted curve at half-maximal effect.
smiles,measurement,setting,value
CO[C@H]1[C@H](O)[C@H](O[C@H]2CC[C@]3(C)C4CC[C@]5(C)[C@H](C6=CC(=O)OC6)CC[C@]5(O)C4CC[C@@H]3C2)O[C@@H](C)[C@@H]1O (some centres undefined),Potency,Tov-21-G,31.6 nM (active)
CN1C(=O)c2ccccc2NC(=O)C1Cc1ccccc1 (centres undefined),Potency,Tov-21-G,inactive
same,Potency,Tov112D,inactive
COC1C(O)C(OC2CCC3(C=O)C(CCC4C3CCC3(C)C(C5=CC(=O)OC5)CCC43O)C2)OC(C)C1OC1OC(CO)C(O)C(O)C1O (centres undefined),Potency,Tov-21-G,631 nM (active)
same,Potency,Tov112D,316 nM (active)
CC(C)C1(OO)C=C2C(=O)CC3C(C)(C(=O)O)CCCC3(C)C2CC1 (centres undefined),Potency,Tov-21-G,inactive
same,Potency,Tov112D,inactive
C[C@@](O)(COc1ccc(C#N)cc1)C(=O)Nc1ccc(C#N)c(C(F)(F)F)c1,Potency,Tov-21-G,inactive
same,Potency,Tov112D,inactive
COC1CC(OC2CCC3(C)C(CCC4C3CCC3(C)C(C5=CC(=O)OC5)C(OC(C)=O)CC43O)C2)OC(C)C1OC1OC(CO)C(O)C(O)C1O (centres undefined),Potency,Tov-21-G,1260 nM (active)
same,Potency,Tov112D,891 nM (active)
COC1CC(=O)C23C(=O)NC(CC(C)C)C2C(C)=C(C)C(OO)C3/C=C(\C)CCC(O)C1O (centres undefined),Potency,Tov-21-G,inactive
same,Potency,Tov112D,inactive
C[C@H](NC(=O)Cc1cc(F)cc(F)c1)C(=O)N[C@@H]1N=C(c2ccccc2)c2ccccc2N(C)C1=O,Potency,Tov-21-G,inactive
same,Potency,Tov112D,inactive
CC(=O)O[C@H]1C[C@@H](OC(C)=O)C(C)(C)C2C[C@@H](O)[C@]3(C)C(CC[C@@]4(C)[C@H](C5=CC(=O)OC5O)C[C@H]5O[C@]543)[C@]21C (some centres undefined),Potency,Tov-21-G,inactive
same,Potency,Tov112D,inactive
COC1C(O)C(C)OC(OC2C(CO)O[C@@H](O[C@@H]3CC4CCC5C(CC[C@]6(C)[C@@H](C7=CC(=O)OC7)CC[C@]56O)[C@@]4(C)[C@H](O)C3)C(O)C2O)C1O (some centres undefined),Potency,Tov-21-G,1000 nM (active)
same,Potency,Tov112D,501 nM (active)
Oc1ccc2c3c1O[C@H]1[C@H](N(CCCl)CCCl)CC[C@@]4(O)[C@@H](C2)N(CC2CC2)CC[C@]314,"activity change, negative = cytotoxicity",Tov-21-G,6.96% [at 11.6 µM]
same,"activity change, negative = cytotoxicity",Tov112D,3.75% [at 11.6 µM]
CCN1C[C@]2(COC(=O)c3ccccc3N3C(=O)C[C@H](C)C3=O)CC[C@H](OC)[C@@]34[C@@H]5C[C@H]6[C@H](OC)[C@@H]5[C@](O)(C[C@@H]6OC)[C@](O)([C@@H](OC)[C@H]23)[C@@H]14,Potency,Tov-21-G,inactive
same,Potency,Tov112D,inactive
CC(C)(O)[C@H]1O[C@H]2CC[C@@]3(C)[C@@](O)(CC[C@H]4Cc5c([nH]c6ccccc56)[C@@]43C)C2=CC1=O,Potency,Tov-21-G,inactive
same,Potency,Tov112D,inactive
CC(C)=C1CC[C@]23CO[C@H](C2)[C@@](O)(C(=O)O)CCC13 (some centres undefined),Potency,Tov-21-G,inactive
same,Potency,Tov112D,inactive
COC(=O)C1(C)CCC(O)C2(C)c3c(O)cc(C(C)C)cc3C(O)C(OC(C)=O)C12 (centres undefined),Potency,Tov-21-G,inactive
same,Potency,Tov112D,inactive
C[C@]12CC[C@H]3[C@@H]([C@H](O)CC4=CC(=O)CC[C@@]43C)[C@@H]1CC[C@@H]2O,Potency,Tov-21-G,inactive
same,Potency,Tov112D,inactive
CN(C)CCc1c[nH]c2ccc(CN3CCN(C)S3(=O)=O)cc12,Potency,Tov-21-G,inactive
same,Potency,Tov112D,inactive
O=C(N1CCOCC1)N1CCN(c2ccc(Cl)cc2)CC1,Potency,Tov-21-G,inactive
same,Potency,Tov112D,inactive
COC(=O)C1(C)CCC(O)C2(C)c3cc(O)c(C(C)C)cc3C(O)C(OC(C)=O)C12 (centres undefined),Potency,Tov-21-G,inactive
same,Potency,Tov112D,inactive
CCN1CC2(COC)C3[C@@H](OC)C4C1C3(C1C[C@]3(O)[C@H](OC(=O)c5ccccc5)C1[C@]4(OC(C)=O)[C@@H](O)[C@@H]3OC)[C@H](OC)C[C@H]2O (some centres undefined),Potency,Tov-21-G,inactive
same,Potency,Tov112D,inactive
C1=C2CCCN[C@H]2[C@@H]2C[C@H]1[C@H]1CCCCN1C2,Potency,Tov-21-G,inactive
same,Potency,Tov112D,inactive
CN[C@H]1[C@H](O)[C@H](O[C@@H]2[C@@H](O)[C@H](O[C@H]3O[C@H]([C@H](C)O)[C@@H](O)[C@H](O)[C@H]3N)[C@@H](N)C[C@H]2N)OC[C@@]1(C)O,Potency,Tov-21-G,inactive
same,Potency,Tov112D,inactive
C/C=C(\C)C(=O)O[C@H]1[C@H](OC(C)=O)[C@]2(CO)[C@H](O)[C@H](O)[C@]3(C)C(=CCC4[C@@]5(C)CC[C@H](O[C@@H]6O[C@H](C(=O)O)[C@@H](O)[C@H](O[C@@H]7OC[C@H](O)[C@H](O[C@@H]8OC[C@H](O)[C@H](O)[C@H]8O)[C@H]7O)[C@H]6O[C@@H]6O[C@H](CO)[C@@H](O)[C@H](O)[C@H]6O)C(C)(C)C5CC[C@]43C)[C@@H]2CC1(C)C (some centres undefined),"activity change, negative = cytotoxicity",Tov-21-G,19.4% [at 6.55 µM]
same,"activity change, negative = cytotoxicity",Tov112D,8.32% [at 6.55 µM]
C[C@H]1C(=O)O[C@H]2[C@H](O)[C@]34C5OC(=O)[C@]3(O[C@@H]3OC(=O)[C@H](O)C34[C@H](C(C)(C)C)[C@H]5O)C12O (some centres undefined),Potency,Tov-21-G,inactive
same,Potency,Tov112D,inactive
COC(=O)N1CCN(C(=O)Cc2ccc(Cl)c(Cl)c2)[C@@H](CN2CCCC2)C1,Potency,Tov-21-G,inactive
same,Potency,Tov112D,inactive
CN(C(=O)Cc1ccccc1)C(CN1CCCC1)c1ccccc1 (centres undefined),Potency,Tov-21-G,inactive
same,Potency,Tov112D,inactive
C[C@@H]1C(=O)O[C@H]2[C@H](O)[C@@]34[C@@H]5OC(=O)[C@@]3(O[C@@H]3OC(=O)[C@@H](O)[C@@]34[C@H](C(C)(C)C)[C@H]5O)[C@@]12O,Potency,Tov-21-G,inactive
same,Potency,Tov112D,inactive
C[C@H]1O[C@@H](O[C@H]2C[C@@H](O)[C@]3(CO)C4C(CC[C@]3(O)C2)[C@@]2(O)CC[C@H](C3=CC(=O)OC3)[C@@]2(C)C[C@H]4O)[C@@H](O)[C@@H](O)[C@H]1O (some centres undefined),Potency,Tov-21-G,178 nM (active)
same,Potency,Tov112D,112 nM (active)
C=C1[C@@H]2CC[C@@]3(C)[C@H](c4ccoc4)OC(=O)C[C@]13O[C@H]1CC(=O)C(C)(C)[C@H](C(OC(C)=O)C(=O)OC)[C@]12C (some centres undefined),Potency,Tov-21-G,inactive
same,Potency,Tov112D,inactive
C/C=C(\C)C(=O)OC1CC2C(CC=C3CC(OC4CC(OC)C(OC5CC(OC)C(OC6OC(C)C(OC7OC(CO)C(O)C(O)C7O)C(OC)C6O)C(C)O5)C(C)O4)CCC32C)C2(O)CCC(C(C)=O)C12C (centres undefined),"activity change, negative = cytotoxicity",Tov-21-G,3.39% [at 11.6 µM]
same,"activity change, negative = cytotoxicity",Tov112D,3.97% [at 11.6 µM]
